The test system of assay [1] is Plasmodium falciparum Sir2 (PF13_0152, Sir2A). As to the kind of experiment: Plasmodium falciparum Sir2A binding compounds – biochemical, small-molecule microarray, 635 nm fluorescence, primary screen (AID 1098).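 Further: score merges spot fluorescence intensity with its signal-to-noise ratio.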 Conditions: fluorescence 635 nm, higher = more signal.
A short description of assay [2]: probe aDKK1 binding to arrayed compounds – biochemical, biotinylated probe, 635/667 nm fluorescence, primary screen (AID 1099).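 Further: score merges 667nm spot fluorescence with signal to noise across triplicate slides.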 As to conditions: small-molecule microarray, higher = more signal.
Assay [3] in a line: probe aCHRDL2 binding to arrayed compounds – biochemical, biotinylated probe, 635/667 nm fluorescence, primary screen (AID 1100). Conditions: small-molecule microarray, higher = more signal.
Assay [4] can be described thus: change in splice reporter luminescence, either direction, cell-based, HEK293, spliceosome inhibition project, primary screen (AID 1101).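 Further: HEK293 cells carrying a splicing-competent luciferase reporter gene; test concentration not given here.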 Conditions: HEK293 splicing luciferase reporter, 24 h, higher = more signal, called active from +8 up or from −8 down. In general terms: Reporter assays use an easily measured gene product as a stand-in for the process of interest.

The target of assay [5] is Fibroblast growth factor 10 (Homo sapiens) (UniProt O15520). Description: compounds binding fibroblast growth factor 10 – biochemical, small-molecule microarray, 635 nm fluorescence, primary screen (AID 1102). Conditions: FGF10 binding, fluorescence 635 nm, higher = more signal.
Fibroblast growth factor 10 (Homo sapiens), sequence (O15520 whole entry, looked up): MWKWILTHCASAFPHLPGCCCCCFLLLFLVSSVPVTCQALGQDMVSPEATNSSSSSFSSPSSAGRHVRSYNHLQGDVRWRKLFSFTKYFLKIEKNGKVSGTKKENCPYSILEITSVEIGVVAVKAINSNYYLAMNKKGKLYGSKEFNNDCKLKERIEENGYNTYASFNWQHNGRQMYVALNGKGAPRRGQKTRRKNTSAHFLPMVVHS
Assay [6] deals with glycogen synthase kinase-3 (GSK3A per assay name; protocol says GSK3B). Description: compounds binding glycogen synthase kinase-3 – biochemical, small-molecule microarray, 635 nm fluorescence, GSK3A, primary screen (AID 1103). Further: the record names both GSK3A and GSK3B. As to conditions: fluorescence 635 nm, higher = more signal.
For assay [7], the target named is Epidermal growth factor receptor (Homo sapiens) (UniProt P00533). Description: compounds binding epidermal growth factor receptor – biochemical, small-molecule microarray, 635 nm fluorescence, primary screen (AID 1104).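 Further: score merges 667 nm emission intensity with spot signal to noise over triplicate slides.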 Conditions: EGFR binding, higher = more signal.
Epidermal growth factor receptor (Homo sapiens), sequence (P00533 whole entry, looked up): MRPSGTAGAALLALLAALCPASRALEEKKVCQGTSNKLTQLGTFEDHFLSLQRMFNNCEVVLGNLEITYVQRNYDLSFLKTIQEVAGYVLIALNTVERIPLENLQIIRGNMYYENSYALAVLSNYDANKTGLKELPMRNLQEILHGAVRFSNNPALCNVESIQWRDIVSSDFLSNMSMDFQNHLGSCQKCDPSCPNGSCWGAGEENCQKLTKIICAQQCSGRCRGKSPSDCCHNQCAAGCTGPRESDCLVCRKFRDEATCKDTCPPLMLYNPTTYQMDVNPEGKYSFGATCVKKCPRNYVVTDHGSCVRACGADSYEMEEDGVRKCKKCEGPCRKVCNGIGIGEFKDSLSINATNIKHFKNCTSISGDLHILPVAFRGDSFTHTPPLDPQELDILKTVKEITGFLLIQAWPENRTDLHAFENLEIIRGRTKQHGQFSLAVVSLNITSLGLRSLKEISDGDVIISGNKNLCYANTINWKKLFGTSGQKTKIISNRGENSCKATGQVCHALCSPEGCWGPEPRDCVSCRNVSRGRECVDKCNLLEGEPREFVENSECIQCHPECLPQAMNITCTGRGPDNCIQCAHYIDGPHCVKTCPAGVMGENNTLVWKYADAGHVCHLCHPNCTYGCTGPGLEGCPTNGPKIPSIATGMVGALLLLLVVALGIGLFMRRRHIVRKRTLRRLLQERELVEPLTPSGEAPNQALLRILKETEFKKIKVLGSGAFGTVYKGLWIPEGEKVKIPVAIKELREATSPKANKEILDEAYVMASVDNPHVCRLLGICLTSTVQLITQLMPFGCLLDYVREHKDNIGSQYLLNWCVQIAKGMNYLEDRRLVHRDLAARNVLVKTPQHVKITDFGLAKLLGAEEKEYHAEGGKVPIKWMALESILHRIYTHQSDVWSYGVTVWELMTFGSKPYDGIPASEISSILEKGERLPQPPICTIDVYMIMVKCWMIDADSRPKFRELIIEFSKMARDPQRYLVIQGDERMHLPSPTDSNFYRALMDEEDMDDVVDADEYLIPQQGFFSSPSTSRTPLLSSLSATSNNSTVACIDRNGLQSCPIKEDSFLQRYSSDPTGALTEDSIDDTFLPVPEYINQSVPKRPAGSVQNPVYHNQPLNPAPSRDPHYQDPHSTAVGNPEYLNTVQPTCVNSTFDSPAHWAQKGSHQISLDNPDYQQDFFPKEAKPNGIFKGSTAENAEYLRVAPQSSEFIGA
Assay [8] concerns the target Follistatin-related protein 3 (Homo sapiens) (UniProt O95633). As to the kind of experiment: compounds binding follistatin-related protein 3 – biochemical, small-molecule microarray, 635 nm fluorescence, primary screen (AID 1105).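 Further: score merges emission near 667 nm and signal to noise per printed spot across three slides.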 As to conditions: FSTL3 binding, higher = more signal.
Assay [9] has as its target Dickkopf-related protein 1 (Homo sapiens) (UniProt O94907). Description: small molecules binding DKK1 protein – biochemical, small-molecule microarray, 635 nm fluorescence scan, primary screen (AID 1106).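 Further: score merges emission near 667 nm with signal to noise over three replicate slides.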 Conditions: higher = more signal.
The test system of assay [10] is Inhibin beta A chain (activin A). Description: small molecules binding activin A – biochemical, small-molecule microarray, 635 nm fluorescence scan, primary screen (AID 1107).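 Further: mouse activin A protein probed at 4.33 µg/mL on printed slides; score merges bound-protein fluorescence near 667 nm with spot signal-to-noise.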 Conditions: INHBA, higher = more signal.
Assay [11] relates to Human papillomavirus type 1a protein E7 (residues 44-93). As to the kind of experiment: small molecules binding HPV E7 44-93 – biochemical, small-molecule microarray, residues 44-93, 635 nm fluorescence, primary screen (AID 1108).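 Further: E7 fragment applied at 1 µg/mL in TBST for 1 h at 4 C; score combines spot fluorescence with its signal to noise ratio.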 Conditions: fluorescence 635 nm, higher = more signal.
Assay [12] is described as follows: hepatitis C replication reporter changes, two-sided – Huh7 cells, luciferase reporter, HCV replication inhibitor project, primary screen (AID 1109).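 Further: huh7 hepatoma cells harbouring a luciferase neomycin HCV replicon reporter; luciferase luminescence as measure of HCV replicon replication; test concentration not given here.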 Conditions: Huh7 HCV replicon luciferase reporter, 48 h; higher = more signal.
In assay [13] the target is Left-right determination factor 2 (Homo sapiens) (UniProt O00292). Description: small molecules binding LEFTY2 protein – biochemical, small-molecule microarray, 635 nm fluorescence scan, primary screen (AID 1110). Conditions: higher = more signal.
Left-right determination factor 2 (Homo sapiens), sequence (O00292 whole entry, looked up): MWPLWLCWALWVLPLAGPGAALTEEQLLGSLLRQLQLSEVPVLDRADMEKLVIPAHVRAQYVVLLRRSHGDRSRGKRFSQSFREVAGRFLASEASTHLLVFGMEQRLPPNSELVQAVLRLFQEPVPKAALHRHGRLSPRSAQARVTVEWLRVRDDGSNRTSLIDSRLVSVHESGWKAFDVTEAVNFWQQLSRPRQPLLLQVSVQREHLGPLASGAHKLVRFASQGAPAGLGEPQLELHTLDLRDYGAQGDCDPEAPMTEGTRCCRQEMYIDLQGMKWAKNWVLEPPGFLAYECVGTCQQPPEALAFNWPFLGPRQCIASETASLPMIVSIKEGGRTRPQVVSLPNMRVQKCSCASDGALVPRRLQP
Assay [14] deals with Calmodulin-1 (Homo sapiens) (UniProt P0DP23). As to the kind of experiment: small molecules binding calmodulin-1 with EGTA – biochemical, small-molecule microarray, Cy5-labelled CALM1, profiling panel (AID 1111).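 Further: labelled calmodulin applied in Tris saline Tween buffer holding calcium plus EGTA and DTT.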 As to conditions: Cy5-CALM1 binding fluorescence, higher = more signal.
Assay [15] has the same target. Description: small molecules binding Ca-loaded calmodulin-1 – biochemical, small-molecule microarray, Cy5-labelled CALM1, plus calcium, artefact control for SMM control-protein annotation, profiling panel (AID 1112).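 Further: score merges spot fluorescence with signal to noise from triplicate slides.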 As to conditions: Cy5-CALM1 binding fluorescence, higher = more signal.
A short description of assay [16]: probe aWnt5a binding to arrayed compounds – biochemical, biotinylated probe, 635/667 nm fluorescence, primary screen (AID 1113).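 Further: score merges 667 nm fluorescence intensity with signal-to-noise per printed feature.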 Conditions: small-molecule microarray, higher = more signal.
Assay [17] in a line: probe aShh binding to arrayed compounds – biochemical, biotinylated probe, 635/667 nm fluorescence, primary screen (AID 1114).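 Further: probe is biotin-labelled aShh protein from a stem cell growth factor screen; measures binding of labelled protein to compounds printed on the slide; score merges feature fluorescence at 667 nm with signal-to-noise.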 Conditions: small-molecule microarray, higher = more signal.
Assay [18] in a line: probe aNog binding to arrayed compounds – biochemical, biotinylated probe, 635/667 nm fluorescence, primary screen (AID 1115).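 Further: probe is biotinylated aNog protein used at 0.15 µg/mL for 1 h at 4 C; z-score combines 667 nm fluorescence of each spot with its signal to noise.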 As to conditions: small-molecule microarray, higher = more signal.
Assay [19] has as its target Torsin-1A-interacting protein 1 (Homo sapiens) (UniProt Q5JTV8). As to the kind of experiment: compound microarray binding of lysate hLAP1 – cell lysate, small-molecule microarray, COS7 lysate, 635/667 nm fluorescence, primary screen (AID 1116). Conditions: 635 nm fluorescence, higher = more signal.
In assay [20] the target is Alpha-bungarotoxin (Bungarus multicinctus) (UniProt P60615). Description: compounds binding labelled alpha-BTX control protein – biochemical, small-molecule microarray, Alexa647 label, 635/667 nm fluorescence, artefact control for SMM control protein annotation, profiling panel (AID 1117). Conditions: alpha-BTX-A647 binding fluorescence, higher = more signal.
Alpha-bungarotoxin (Bungarus multicinctus), sequence (P60615 whole entry, looked up): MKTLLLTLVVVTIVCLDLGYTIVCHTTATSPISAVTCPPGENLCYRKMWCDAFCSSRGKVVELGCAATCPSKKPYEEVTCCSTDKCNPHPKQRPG

Structures are written as SMILES. Active and inactive are the calls of the source.

Torsin-1A-interacting protein 1 (Homo sapiens), sequence (Q5JTV8 whole entry, looked up): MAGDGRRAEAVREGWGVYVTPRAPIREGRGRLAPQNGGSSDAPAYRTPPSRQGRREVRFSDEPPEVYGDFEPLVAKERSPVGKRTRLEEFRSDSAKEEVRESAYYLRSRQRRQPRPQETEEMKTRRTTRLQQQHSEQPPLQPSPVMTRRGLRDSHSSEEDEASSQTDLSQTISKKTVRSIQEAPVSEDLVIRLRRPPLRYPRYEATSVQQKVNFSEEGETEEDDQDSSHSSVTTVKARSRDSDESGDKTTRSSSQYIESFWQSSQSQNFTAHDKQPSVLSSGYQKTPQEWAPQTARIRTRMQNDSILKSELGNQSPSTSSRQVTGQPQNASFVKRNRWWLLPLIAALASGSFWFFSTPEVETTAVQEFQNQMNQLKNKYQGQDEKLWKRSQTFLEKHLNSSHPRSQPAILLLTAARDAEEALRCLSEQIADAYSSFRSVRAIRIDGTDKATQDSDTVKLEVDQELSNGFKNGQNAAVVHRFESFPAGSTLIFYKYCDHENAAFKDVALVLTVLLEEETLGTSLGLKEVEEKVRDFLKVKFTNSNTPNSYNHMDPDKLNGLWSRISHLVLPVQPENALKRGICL
Follistatin-related protein 3 (Homo sapiens), sequence (O95633 whole entry, looked up): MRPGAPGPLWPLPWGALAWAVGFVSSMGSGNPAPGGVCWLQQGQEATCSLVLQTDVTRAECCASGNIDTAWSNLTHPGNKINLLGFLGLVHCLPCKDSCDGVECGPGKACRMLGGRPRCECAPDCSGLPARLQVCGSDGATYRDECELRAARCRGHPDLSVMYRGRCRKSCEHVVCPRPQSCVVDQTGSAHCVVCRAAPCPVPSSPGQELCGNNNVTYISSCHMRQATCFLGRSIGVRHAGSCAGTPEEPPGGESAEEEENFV
Dickkopf-related protein 1 (Homo sapiens), sequence (O94907 whole entry, looked up): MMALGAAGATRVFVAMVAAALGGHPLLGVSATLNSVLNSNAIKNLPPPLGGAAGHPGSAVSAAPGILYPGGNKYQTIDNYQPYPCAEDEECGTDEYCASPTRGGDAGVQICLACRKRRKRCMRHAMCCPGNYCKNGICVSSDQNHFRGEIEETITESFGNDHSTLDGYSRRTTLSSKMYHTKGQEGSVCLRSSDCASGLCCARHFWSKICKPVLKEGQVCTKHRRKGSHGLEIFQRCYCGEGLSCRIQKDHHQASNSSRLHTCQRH

In the case of `CC[C@@H](c1ccccc1)n1c(=O)n2n(c1=O)[C@H]1[C@H](O)[C@@H]3O[C@@H]3C(=NOCC(C)C)[C@H]1CC2`, the composite z-score in [1] was 0.315; in assay [2], -0.187; in assay [3], -0.532; in [5], -0.0238; in assay [6] it was 0.0344; in assay [7], 0.143. Further, the composite z-score in [8] is 0.227; in assay [9] it was 0.202; in assay [10] it was -0.0597; in assay [11], 0.284; in assay [13] it was 0.143; in assay [14], -0.0128. The composite z-score in assay [15] is -0.178; in [16] it was -0.12; in assay [17], -0.14; in assay [18], -0.407; in assay [19], 0.107; in assay [20], -0.088. The figures for the z-score in assay [4] and in assay [12] were 1.26 (inactive) and -2.11, respectively.

Turning to `CO[C@H]1COC(=O)CC=C[C@H](C)[C@@H](NS(=O)(=O)c2ccc(C)cc2)COC(=O)CC=C[C@@H]1C`, the composite z-score is 0.219 in [1]; -0.257 in assay [2]; -0.674 in assay [3]; 0.582 in [5]; 0.528 in [6]; 0.853 in assay [7]. Further, the composite z-score was 0.579 in assay [8]; 0.761 in assay [9]; 0.257 in [10]; 0.0839 in [11]; 0.694 in assay [13]; -0.46 in assay [14]. The composite z-score in assay [15] was -0.521; in assay [16], -0.0738; in assay [17], -0.13; in assay [18] it was 0.0613; in assay [19] it was 0.37; in assay [20], -0.153. The values for the z-score in assay [4] and in assay [12] were -2.06 (inactive) and -1.72, respectively.

Regarding `C=CCN1C(=O)[C@]2(O[C@H](CCn3cc(CCO)nn3)[C@@H]([Si](C)(C)c3ccc(OC)cc3)[C@@H]2C)c2cc(N3CCOC3=O)ccc21`, the composite z-score in assay [1] is 1.62; in assay [2], -0.286; in assay [3], 0.223; in assay [5] it was 0.301; in [6], 0.341; in [7], -0.82. Moreover, the composite z-score was -0.609 in [8]; -0.555 in assay [9]; 0.175 in [10]; 1.07 in assay [11]; -0.264 in assay [13]; 0.504 in assay [14]. In addition, the composite z-score is -0.463 in assay [15]; -0.0403 in assay [16]; -0.0356 in assay [17]; -0.0841 in [18]; 1.52 in [19]; 0.465 in [20]. In addition, the z-score in [4] was 2.29 (inactive); in [12], -3.46.

For the molecule `CCOC(=O)CCN1C(=O)[C@H]2[C@H]3[C@H](O)[C@H](O)CC(=NOCc4ccccc4)[C@@H]3CC[C@H]2C1=O`, the composite z-score was 0.174 in assay [1]; -0.206 in assay [2]; -0.608 in assay [3]; 0.526 in assay [5]; 0.597 in assay [6]; 0.641 in assay [7]. Moreover, the composite z-score in assay [8] was 0.749; in assay [9], 0.4; in [10] it was 0.0727; in [11] it was -0.482; in [13] it was 0.591; in [14] it was -0.138. Also, the composite z-score in assay [15] is -0.848; in assay [16] it was -0.0125; in assay [17], -0.243; in [18], 0.107; in [19], -0.0594; in assay [20] it was 0.419. The z-score was 0.0671 (inactive) in assay [4] and -1.08 in [12].

On to `C=C(COC)/C(=C/C[C@H](OC(=O)c1ccncc1)c1ccc(CO)o1)c1cc(C(=O)OC)ccc1OC`, for which the composite z-score was 1.69 in assay [1]; -0.0393 in [2]; -0.0885 in assay [3]; 1.37 in [5]; 0.637 in [6]; 0.0603 in assay [7]. Besides, the composite z-score turned out to be 1.15 in [8]; 0.82 in assay [9]; 1.34 in [10]; 0.822 in assay [11]; 0.208 in [13]; 0.0845 in assay [14]. For the same molecule, the composite z-score in [15] is -0.409; in assay [16], -0.0107; in assay [17], -0.0553; in [18], -0.0446; in assay [19], 0.0683; in [20], 0.318. In addition, the z-score is -0.647 (inactive) in [4] and -0.718 in [12].

As for `COC(=O)CC=C[C@H](C)[C@H](CO)NS(=O)(=O)c1ccc(C)cc1`, the composite z-score in assay [1] was 0.227; in assay [2] it was -0.397; in assay [3] it was -0.707; in assay [5], 0.62; in assay [6], 0.252; in assay [7] it was 0.573. The composite z-score in [8] is 0.48; in [9] it was 0.987; in [10] it was -0.273; in assay [11] it was 0.144; in assay [13] it was 0.703; in [14], -0.756. Also, the composite z-score in assay [15] is -0.624; in assay [16] it was -0.124; in [17] it was -0.117; in assay [18], -0.0094; in [19] it was 0.729; in assay [20], 0.219. Further, the figures for the z-score in assay [4] and in assay [12] were 0.636 (inactive) and -0.763, respectively.

For `CO[C@@H]1COC(=O)CCC[C@@H](C)[C@H](OC)COC(=O)[C@H](Cc2ccccc2)NC(=O)CC=C[C@H]1C`, the composite z-score in [1] was 0.637; in [2], -0.485; in [3] it was -0.497; in [5], -0.974; in assay [6], -0.999; in assay [7] it was 0.231. Further, the composite z-score in [8] was 0.507; in assay [9], 0.915; in assay [10], 1.6; in assay [11], -1.68; in [13], 0.714; in [14], -1.16. Further, the composite z-score was -1.81 in assay [15]; -0.197 in [16]; 0.194 in assay [17]; 0.0596 in [18]; -0.405 in assay [19]; -0.0864 in assay [20]. For the same molecule, the z-score in assay [4] was -0.491 (inactive); in assay [12] it was -1.48.

For the molecule `O=C1O[C@@H](c2ccccc2)[C@@H](c2ccccc2)N2[C@@H](c3ccc(OCCO)cc3)[C@]3(C(=O)Nc4ccccc43)[C@@H](C(=O)N3CCN(c4ncccn4)CC3)[C@H]12`, the composite z-score was 1.4 in [1]; 0.556 in assay [2]; -0.0223 in [3]; 0.69 in assay [5]; 1.22 in assay [6]; 0.774 in assay [7]. Besides, the composite z-score in [8] worked out at 1.23; in assay [9], 0.886; in [10], 0.38; in assay [11] it was 1.35; in assay [13] it was 0.773; in assay [14], 0.0357. The composite z-score is -0.355 in [15]; -0.0685 in assay [16]; 0.0044 in assay [17]; 0.751 in assay [18]; 0.96 in [19]; 1.53 in [20]. Moreover, the z-score in assay [4] was -0.0125 (inactive); in [12] it was -2.4.

As for `O=C1[C@H]2[C@H]3[C@H](O)[C@H](O)CC(=NO[C@@H]4O[C@H](CO)[C@@H](O)[C@H](O)[C@H]4O)[C@@H]3CC[C@H]2C(=O)N1c1ccc(F)cc1F`, the composite z-score in [1] was 0.406; in [2], -0.157; in [3], -0.445; in assay [5], 0.794; in assay [6] it was 0.703; in [7], 0.541. The composite z-score was 0.608 in [8]; 0.451 in assay [9]; -0.114 in [10]; 0.343 in [11]; 0.428 in assay [13]; -0.364 in [14]. Moreover, the composite z-score was -0.561 in assay [15]; -0.12 in [16]; 0.284 in assay [17]; -0.349 in assay [18]; 0.467 in assay [19]; 0.161 in [20]. Also, the z-score in [4] is -0.244 (inactive); in assay [12], 0.434.

(Values after PubChem BioAssay.)
